Reference: the supplement of paper PMC4206467

System: Perkinsus marinus PRA240
Experiment: ATP content (proliferation) relative to DMSO control; higher = more parasite growth (less inhibition)
Details: 20 µM; 4 days
Protocol: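 Perkinsus marinus PRA240 trophozoites (2-5x10^6 cells/ml, 100 µl, 96-well) were exposed once to MMV Malaria Box compounds at 20 µM (0.1% DMSO) in triplicate. ATP content (ATPlite bioluminescence) was read at day 4 post-exposure and normalised to DMSO + cells control wells (100% activity). Compounds were identified by joining plate and well to the Malaria Box list.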

SMILES	ATP content [%]
CC(=O)NCCc1nc2ccccc2n1Cc1ccc(C(C)C)cc1	120
Cc1cc(N2CCCC2)nc(Nc2ccc(NC(=O)CCc3ccccc3)cc2)n1	119
COc1ccc2c(c1)C1(Nc3ccccc3-c3nc4ccccc4n31)C(=O)N2 (stereo not given)	113
CCOC(=O)c1cnc2c(C)cccc2c1Nc1ccc(C(C)=O)cc1	122
COc1ccc(C=C2SC(Nc3ccccc3)=NC2=O)cc1	61.4
CC1=C(CC(=O)c2cccc([N+](=O)[O-])c2)C(=O)c2ccccc2C1=O	136
COc1ccc(C2c3ccc4ccccc4c3Oc3ncn(CCCN(C)C)c(=N)c32)cc1 (stereo not given)	202
O=C(Nc1ccc(-c2nc3cc(NC(=O)c4ccc(Cl)cc4)ccc3[nH]2)cc1)c1ccc(Cl)cc1	141
CCOc1ccc2c(c1)CN(Cc1ccc(Cl)cc1)CO2	155
COc1cc2c3cc1Oc1c(OC)c(OC)cc4c1C(Cc1ccc(O)c(c1)Oc1ccc(cc1)CC3N(C)CC2)N(C)CC4 (stereo not given)	144
COCCNCC(O)Cn1c2ccc(Cl)cc2c2cc(Cl)ccc21 (stereo not given)	143
c1ccc(C2=Nc3ccccc3N=C(c3ccccc3)c3ccccc32)cc1	117
COc1ccc(-c2cc(=O)oc3c4c(ccc23)OCN(Cc2ccc(F)cc2)C4)cc1	130
Cc1ccc(-c2cc(C(=O)Nc3ccc(S(=O)(=O)N4CCCCC4)cc3)[nH]n2)c(O)c1	104
CCCCCCc1cc2cc(-c3csc(C=Cc4ccccc4)n3)c(=O)oc2cc1O	137
CCN1CCN(c2cc(C)c3cc(NC(=O)c4ccc(OC)c(OC)c4)ccc3n2)CC1	91.6
CCOc1ccc(N2C(N)=NC(N)=NC2(C)C)cc1	114
COc1ccc(-c2cn3c(C(=O)Nc4ccccc4Cl)c(-c4ccccc4)c4c3n2CCCC4)cc1	99.7
Cc1ccc2cc3c(N)c4c(C)ccc(C)c4nc3nc2c1	142
CC1CC(C)CN(C(=O)c2ccc(Cl)cc2Cl)C1 (stereo not given)	135

SMILES	ATP content [%]
CC(C)(C)CC(C)(C)NCC(O)COc1ccc2c(c1)CCC2 (stereo not given)	114
CN1C=C(c2ccc3ccccc3n2)C(c2c[nH]c3ccccc23)c2ccccc21 (stereo not given)	108
OCCNc1nc(Nc2ccc(Cl)c(Cl)c2)nc2ccccc12	28.8
Nc1nc(Nc2cccc(F)c2)nc2ccccc12	26
CCOC(=O)c1cnc2ccc(Cl)cc2c1NCCCN(C)C	147
CCOc1ccc(C=Cc2nc(=O)c3ccccc3o2)cc1	14.6
Cn1c(=O)c2cc(C(=O)NCCCN3CCCCCC3)sc2c2ccccc21	86.3
CCCc1c(C)nc2ccc(Br)cc2c1O	58.8
O=C(Nc1ccc(-c2nc3ccccc3[nH]2)cc1)c1ccc(Cl)c(Cl)c1	97.8
COc1ccc2sc(N(Cc3cccnc3)C(=O)c3ccc(C#N)cc3)nc2c1	111
Cc1cccc(N2C(=O)C3C(C2=O)C2(c4ccccc4)C(=O)C3(c3ccccc3)C(c3ccc4c(c3)OCO4)=C2c2ccc3c(c2)OCO3)c1 (stereo not given)	110
CCOc1ccc2nc(C)cc(Nc3ccc(Br)cc3)c2c1	3.75
Cc1ccc(Cl)cc1N1CCN(CCCNC(=O)C2CCN(c3nc4ccccc4[nH]3)CC2)CC1	87.1
Cc1ccc2c(C)nc(Nc3nc(C)cc(-c4ccccc4)n3)nc2c1	93
COc1ccc(CN2CCCC(C(=O)c3ccc(C(F)(F)F)cc3)C2)c(O)c1 (stereo not given)	117
COc1ccc(C(=O)C(CCC(CNC(C)(C)C)C(=O)c2ccc(OC)cc2)CNC(C)(C)C)cc1 (stereo not given)	120
CCc1ccc(CNCC(O)c2ccccc2)cc1 (stereo not given)	60.8
CCOc1ccc(-c2nc(NC(=O)c3cccc(S(C)(=O)=O)c3)sc2C)cc1	79.8
COc1ccc(Nc2nc(NN=Cc3ccc(O)cc3)nc(Nc3ccc([N+](=O)[O-])cc3)n2)cc1	39.1
Cc1cc(=O)oc2c1ccc1oc(C(=O)c3ccccc3)c(C)c12	154
